From PubChem BioAssay
IL1B secr inh = inflammasome signaling inhibition, IL-1 beta readout. THP-1 LPS/ATP IL-1B secretion, AlphaLISA, 16 h; hits give low values. activity change, % at 57.5 µM. 360,000 tested, 4.7% active. AID 743279; in the data active means activity change below about -50%; inconclusive means mostly about -30% to -49%; further: on the % scale 0 is the no-effect control and ±100 the full control effect
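Secreted IL-1B measured by AlphaLISA bead assay after 16 h compound exposure of THP-1 cells; compounds (final up to 57.5 uM) added 1 h before LPS (250 ng/mL) and ATP (1.25 mM) stimulation; lower signal means less secretion.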
HepG2 viability = HepG2 cytotoxicity, counter-screen for TGF-b inhibitors; HepG2 CAGA-GFP viability, ATP luminescence, 18 h; Potency, µM (titrated, usually from 46.1 µM), inactives show at the top dose activity change, negative = cytotoxicity, actives largely listed as cytotoxic; 410,000 tested, 0.76% active; further: potency means the concentration at half of the fitted maximal effect
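HepG2 CAGA-GFP cells (1000/well, DMEM with 1% FBS) received compound, then TGF-beta at 500 pg/mL final, and were incubated 18 hours at 37 degrees C. Viability was read by CellTiter-Glo luminescence. Media-only wells were set as complete cell-killing and DMSO as no toxicity.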
TGFb inhibitor = TGF-b pathway inhibition; HepG2 CAGA-GFP TGF-b/SMAD3 reporter, GFP fluorescence, 18 h; TGF-beta stimulated, 500 pg/mL final; AID 588855; 410,000 tested, 1.2% active; Potency, µM (highest dose often 46.1 µM), for inactives: at the highest dose activity, negative = inhibition, actives largely listed as inhibitors; further: potency means the concentration at half of the fitted maximal effect; on the % scale 0 is the no-effect control and ±100 the full control effect; nearly all actives have a fitted effect of over 65% in size
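First, reporter cells (HEPG2 CAGA-GFP) rested 2 h at 37 degrees C. Next, compounds were pinned in and TGF-beta added to 500 pg/mL final. After 18 h, GFP was imaged per cell and summed per well.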
HT1080 IDH1KD tx = HT-1080 IDH1 knockdown cell toxicity (counter line) | Potency, µM (series often up to 46.1 µM), inactives show top-dose activity, negative = toxicity, usual class: cytotoxic | AID 686971 | HT-1080 IDH1 knockdown viability, ATP luminescence, 48 h | 360,000 tested, 2% active;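 further: potency means the concentration at half of the fitted maximal effect; 0% = DMSO wells and -100% = cell-free medium wells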
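Using the IDH1-knockdown HT-1080 line run in the same batch and compound series as the NT line, viability after 48 h at 37 °C was determined by CellTiter-Glo luminescence and expressed as % activity.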
Giardia kill = kills Giardia lamblia; Giardia lamblia trophozoite viability; activity change, % at 7.66 µM, hits read low; 340,000 tested, 0.15% active; in the data active means activity change below about -80%; inconclusive means between about -30% and that limit;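 further: parasites exposed to compound for two days anaerobically before the ATP read; on the % scale 0 is the no-effect control and ±100 the full control effect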
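Each well holds 100 Giardia trophozoites and compound. After two days (48 hrs) at 37 deg C in anaerobic conditions, ATP is quantified by luminescence.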
HT1080NT lethal = kills 2HG-producing HT-1080-NT fibrosarcoma cells; HT-1080-NT fibrosarcoma viability, CellTiter-Glo ATP luminescence, 48 h; Potency, µM (series often up to 46.1 µM), for the others: top-dose activity, negative = less viability, most hits filed as cytotoxic; 360,000 tested, 1.6% active; AID 686970;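 further: NT is the 2HG producing partner of a matched IDH1 knockdown line; potency means the concentration at half of the fitted maximal effect; 0% = DMSO-treated cells and -100% = media-only wells without cells; nearly all actives have a fitted effect of over 55% in size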
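Toxicity toward the 2HG-producing NT line was scored as %Activity, normalised to DMSO and no-cell wells, from CellTiter-Glo luminescence after 48 hours' treatment.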
Starred values were filed as active, the others as inactive; i = inactive; ? = inconclusive; / = no result given. A selection: hits, their analogues and other compounds. The true share with any hit is near 6.5%. Unless noted, the call rests on the fitted dose curve; in most records, active means well fitted curve in the direction sought with a large enough effect; inconclusive means small, poorly fitted or top-dose-only effect, or another doubt; inactive means no such curve, though single readings can be large; an effect the other way counts as inactive or inconclusive.

SMILES | IL1B secr inh | HepG2 viability | TGFb inhibitor | HT1080 IDH1KD tx | Giardia kill | HT1080NT lethal
COC(CN(C(=O)CCl)C(C(=O)NC1CCCCC1)c1ccc(C)cc1)OC (configuration not stated) | -93* | 0% | 2% | 8% | -8 | 8%
COc1ccccc1C(=O)Nc1c(C(=O)N(CCN(C)C)Cc2ccco2)oc2ccccc12 | ? | -103% | ? | ? | -5 | -3%
Clc1ccc(-c2csc3ncnc(Sc4nnnn4-c4ccccc4)c23)cc1 | / | 6.3µM* | 6.3µM* | / | / | /
Cc1ccc(C(=O)C[n+]2cc(-c3ccc(C)cc3)n3c2CCCCC3)cc1 | -96* | -11% | ? | 18µM* | 19 | 13µM*
Cc1ccc2c(C(=O)N3CCN(c4ccccc4)CC3)cc(-c3cccnc3)nc2c1C | -64* | -4% | -8% | 23µM* | -15 | ?
Cc1cc(C)c(O)c(-c2cc(C(=O)Nc3ccc(S(=O)(=O)N4CCOCC4)cc3)[nH]n2)c1 | -86* | -60% | ? | ? | -9 | 21µM*
CC1Cc2ccccc2N1C(=O)Cn1cc([N+](=O)[O-])cn1 (configuration not stated) | 2 | 19% | 23% | 2% | -22 | 0%
Cn1ccnc1SCC(=O)Nc1ccc(SC(F)F)cc1 | -20 | -3% | 15% | 7% | -23 | 22%
COc1cc(C(=S)N2CCCCC2)ccc1OCC(=O)Nc1ccccc1Cl | -70* | -16% | -10% | -8% | -3 | ?
COc1ccc(-n2nc([N+](=O)[O-])c(=NCc3ccc4c(c3)OCO4)n2O)cc1 | ? | -3% | ? | -1% | -92* | -2%
CC(CNC(=O)c1cnn(-c2ccc(F)cc2)c1-n1cccc1)c1ccccc1 (configuration not stated) | / | -9% | 10µM* | / | / | /
COC(=O)C1C(c2ccccc2)C=CC(c2ccccc2)C1C(=O)O (configuration not stated) | 0 | 5% | 4% | 2% | 19 | 3%
C[C@@H]1CN([C@@H](C)CO)S(=O)(=O)c2ccc(Br)cc2O[C@H]1CN(C)C(=O)c1ccccc1 | -25 | -2% | -14% | 9% | / | -1%
CC(=O)c1ccc(NC(=O)CC2Nc3cc(C)c(C)cc3NC2=O)cc1 (configuration not stated) | / | 4% | 15% | / | / | /
N#CC(C#N)=C1NC2(CCCCC2)Cc2ccccc21 | 5 | 43% | 33% | -2% | -10 | -1%
Oc1cccc(-c2nnc(-c3cccc(O)c3)nn2)c1 | 31 | -65% | -14% | -19% | -80* | -22%
N#Cc1nc(-c2ccco2)oc1N1CCN(c2cccc(Cl)c2)CC1 | -62* | 11% | -9% | -5% | 6 | 3%
CC1(C)CC(C(CC(=O)Nc2nccs2)c2ccccc2)CCO1 (configuration not stated) | 30 | 6% | -6% | 2% | 23 | 5%
O=C(CSc1nnc(-c2cccs2)o1)NCC1CN(Cc2ccccc2)CCO1 (configuration not stated) | 11 | -16% | -16% | 0% | -7 | 4%
CSCCC(=O)Nc1nc(-c2ccccn2)cs1 | 17 | -32% | ? | -5% | -18 | -16%
CC(C)(C)OC(=O)NCCc1nnc(S(=O)(=O)Cc2ccc(Cl)cc2Cl)o1 | -118* | 14µM* | 10µM* | 16µM* | 6 | 18µM*
CCN1CCCC1CNC(=O)c1ccc2c(c1)N(Cc1ccccc1F)C(=O)c1ccccc1S2(=O)=O (configuration not stated) | -21 | 1% | -3% | -30% | -4 | -5%
Cc1ccc(C)c(NC(=O)Cn2c(=O)n(Cc3ccc4c(c3)OCO4)c(=O)c3ccccc32)c1 | / | -13% | 0% | / | / | /
O=C1[C@H]2[C@@H](c3ccc(F)cc3)N3C(=O)N(c4cccc(Cl)c4)C(=O)[C@@]3(Cc3ccccc3)[C@H]2C(=O)N1C1CCCCC1 | -50* | 3% | -12% | -3% | -5 | -19%
CN(C)c1ccc(C(=O)N2CCN(c3cc(C(F)(F)F)nc4ccccc34)CC2)cc1 | -55* | 1% | 0% | -15% | -5 | -7%
O=CNc1cc(-c2ccc(C(=O)NC3CC3)cc2)cn2c(-c3ccc(F)c(Cl)c3)cnc12 | 0 | -20% | ? | ? | / | ?
Cc1ccc(-n2[nH]c(C)c(C=Nc3ccc4[nH]c(=O)[nH]c4c3)c2=O)cc1C | -18 | -84% | -6% | 23µM* | -19 | 23µM*
